Article PMC11006913
Where a chain is given by its changes, count along the chain named.

How the values were obtained:
Assay in all cases: PBM; 200 nM protein, PBS
Conditions in all cases: dsDNA, one strand shown
PAX4 [1] = target: T1, PAX4 (Homo sapiens, UniProt O43316 9-242, R200K)
T1 sequence: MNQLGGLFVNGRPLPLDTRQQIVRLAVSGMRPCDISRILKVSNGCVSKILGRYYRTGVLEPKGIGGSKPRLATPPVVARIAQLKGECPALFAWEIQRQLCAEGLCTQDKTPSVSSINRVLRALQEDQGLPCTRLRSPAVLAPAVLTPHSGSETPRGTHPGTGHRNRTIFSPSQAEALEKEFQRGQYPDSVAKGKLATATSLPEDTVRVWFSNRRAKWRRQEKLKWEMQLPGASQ

PAX4 [2] = target: T2, PAX4 (Homo sapiens, UniProt O43316 9-242)
T2 sequence: T1 sequence with K192R

ALX3 [3] = target: ALX3 (Homo sapiens, UniProt O95076 139-225, N203Q)
PAX4 [4] = target: T3, PAX4 (Homo sapiens, UniProt O43316 9-242, R200Q)
T3 sequence: T1 sequence with K192Q

PAX4 [5] = target: T4, PAX4 (Homo sapiens, UniProt O43316 9-242, F177V)
T4 sequence: T1 sequence with F169V, K192R

ALX3 [6] = target: ALX3 (Homo sapiens, UniProt O95076 139-225)
PAX4 [7] = target: T5, PAX4 (Homo sapiens, UniProt O43316 9-242, F177Y)
T5 sequence: T1 sequence with F169Y, K192R

ALX3 [8] = target: ALX3 (Homo sapiens, UniProt O95076 139-225, L168V)
PAX4 [9] = target: T6, PAX4 (Homo sapiens, UniProt O43316 9-242, R227W)
T6 sequence: T1 sequence with K192R, R219W

ALX3 [10] = target: ALX3 (Homo sapiens, UniProt O95076 139-225, N203S)
VENTX [11] = target: T7, VENTX (Homo sapiens, UniProt O95231 78-163, R121Q)
T7 sequence: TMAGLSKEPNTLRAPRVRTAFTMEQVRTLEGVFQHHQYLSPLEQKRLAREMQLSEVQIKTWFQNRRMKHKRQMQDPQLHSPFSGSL

VENTX [12] = target: T8, VENTX (Homo sapiens, UniProt O95231 78-163, Y115F)
T8 sequence: T7 sequence with Y38F, Q44R

HOXA2 [13] = target: HOXA2 (Homo sapiens, UniProt O43364 129-215, R185T)
MSX2 = MSX2 (Homo sapiens, UniProt P35548 130-214)
VAX1 = VAX1 (Homo sapiens, UniProt Q5SQQ9 86-172, T142I)
HOXA7 = HOXA7 (Homo sapiens, UniProt P31268 116-202)
HOXA2 [14] = target: HOXA2 (Homo sapiens, UniProt O43364 129-215, R185K)
HOXA2 [15] = target: HOXA2 (Homo sapiens, UniProt O43364 129-215, Y150S)
HOXA2 [16] = target: HOXA2 (Homo sapiens, UniProt O43364 129-215)
HOXA2 (Homo sapiens, UniProt O43364 129-215), sequence (O43364 129-215): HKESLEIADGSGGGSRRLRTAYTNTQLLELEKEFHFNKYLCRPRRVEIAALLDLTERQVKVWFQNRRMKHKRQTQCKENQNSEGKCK

ALX3 (Homo sapiens, UniProt O95076 139-225, N203S), sequence (O95076 139-225 N203S): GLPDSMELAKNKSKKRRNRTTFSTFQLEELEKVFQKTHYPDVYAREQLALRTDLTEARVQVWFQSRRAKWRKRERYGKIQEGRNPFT
ALX3 (Homo sapiens, UniProt O95076 139-225, N203Q), sequence (O95076 139-225 N203Q): as the sequence (O95076 139-225 N203S) above, with S65Q counted along it
ALX3 (Homo sapiens, UniProt O95076 139-225), sequence (O95076 139-225): as the sequence (O95076 139-225 N203S) above, with S65N counted along it
VAX1, sequence (Q5SQQ9 86-172 T142I): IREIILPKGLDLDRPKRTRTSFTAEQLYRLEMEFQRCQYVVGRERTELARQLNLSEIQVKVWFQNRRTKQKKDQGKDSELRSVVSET
ALX3 (Homo sapiens, UniProt O95076 139-225, L168V), sequence (O95076 139-225 L168V): as the sequence (O95076 139-225 N203S) above, with L30V, S65N counted along it
HOXA2 (Homo sapiens, UniProt O43364 129-215, R185T), sequence (O43364 129-215 R185T): as the sequence (O43364 129-215) above, with R57T counted along it
MSX2, sequence (P35548 130-214): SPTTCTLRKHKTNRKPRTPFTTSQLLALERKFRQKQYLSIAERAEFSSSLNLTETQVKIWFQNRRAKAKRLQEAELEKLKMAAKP
HOXA7, sequence (P31268 116-202): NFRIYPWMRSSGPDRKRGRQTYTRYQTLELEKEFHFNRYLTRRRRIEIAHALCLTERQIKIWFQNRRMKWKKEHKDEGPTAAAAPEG
HOXA2 (Homo sapiens, UniProt O43364 129-215, Y150S), sequence (O43364 129-215 Y150S): as the sequence (O43364 129-215) above, with Y22S counted along it
HOXA2 (Homo sapiens, UniProt O43364 129-215, R185K), sequence (O43364 129-215 R185K): as the sequence (O43364 129-215) above, with R57K counted along it

Sequence | binding signal (PAX4 [1]) | binding signal (PAX4 [2]) | binding signal (ALX3 [3]) | binding signal (PAX4 [4]) | binding signal (PAX4 [5]) | binding signal (ALX3 [6]) | binding signal (PAX4 [7]) | binding signal (ALX3 [8]) | binding signal (PAX4 [9]) | binding signal (ALX3 [10]) | binding signal (VENTX [11]) | binding signal (VENTX [12]) | binding signal (HOXA2 [13]) | binding signal (MSX2) | binding signal (VAX1) | binding signal (HOXA7) | binding signal (HOXA2 [14]) | binding signal (HOXA2 [15]) | binding signal (HOXA2 [16])
CAAATTAA | 11.8 upbm affinity estimate (log intensity, higher = more binding, comparable within an allelic series) | 12.4 upbm affinity estimate (log intensity, higher = more binding, comparable within an allelic series) | 8.38 upbm affinity estimate (log intensity, higher = more binding, comparable within an allelic series) | 12.2 upbm affinity estimate (log intensity, higher = more binding, comparable within an allelic series) | 10.5 upbm affinity estimate (log intensity, higher = more binding, comparable within an allelic series) | 12.4 upbm affinity estimate (log intensity, higher = more binding, comparable within an allelic series) | 11.1 upbm affinity estimate (log intensity, higher = more binding, comparable within an allelic series) | 9.81 upbm affinity estimate (log intensity, higher = more binding, comparable within an allelic series) | 11 upbm affinity estimate (log intensity, higher = more binding, comparable within an allelic series) | 8.48 upbm affinity estimate (log intensity, higher = more binding, comparable within an allelic series) |  |  |  |  |  |  |  |  | 
GCCAATTA |  |  | 8.33 upbm affinity estimate (log intensity, higher = more binding, comparable within an allelic series) | 11.9 upbm affinity estimate (log intensity, higher = more binding, comparable within an allelic series) |  | 12.6 upbm affinity estimate (log intensity, higher = more binding, comparable within an allelic series) |  | 10.4 upbm affinity estimate (log intensity, higher = more binding, comparable within an allelic series) |  | 8.5 upbm affinity estimate (log intensity, higher = more binding, comparable within an allelic series) | 11.8 upbm affinity estimate (log intensity, higher = more binding, comparable within an allelic series) | 11.5 upbm affinity estimate (log intensity, higher = more binding, comparable within an allelic series) | 12.6 upbm affinity estimate (log intensity, higher = more binding, comparable within an allelic series) | 14 upbm affinity estimate (log intensity, higher = more binding, comparable within an allelic series) | 12.4 upbm affinity estimate (log intensity, higher = more binding, comparable within an allelic series) |  |  |  | 
TAATTGGA |  |  | 8.38 upbm affinity estimate (log intensity, higher = more binding, comparable within an allelic series) | 12 upbm affinity estimate (log intensity, higher = more binding, comparable within an allelic series) |  | 12.7 upbm affinity estimate (log intensity, higher = more binding, comparable within an allelic series) |  | 10.3 upbm affinity estimate (log intensity, higher = more binding, comparable within an allelic series) |  | 8.55 upbm affinity estimate (log intensity, higher = more binding, comparable within an allelic series) | 11.7 upbm affinity estimate (log intensity, higher = more binding, comparable within an allelic series) |  | 12.5 upbm affinity estimate (log intensity, higher = more binding, comparable within an allelic series) | 14 upbm affinity estimate (log intensity, higher = more binding, comparable within an allelic series) |  |  |  |  | 
CCCAATTA | 11.6 upbm affinity estimate (log intensity, higher = more binding, comparable within an allelic series) | 12.1 upbm affinity estimate (log intensity, higher = more binding, comparable within an allelic series) | 8.37 upbm affinity estimate (log intensity, higher = more binding, comparable within an allelic series) | 11.9 upbm affinity estimate (log intensity, higher = more binding, comparable within an allelic series) | 10.4 upbm affinity estimate (log intensity, higher = more binding, comparable within an allelic series) | 12.6 upbm affinity estimate (log intensity, higher = more binding, comparable within an allelic series) | 10.8 upbm affinity estimate (log intensity, higher = more binding, comparable within an allelic series) | 10.2 upbm affinity estimate (log intensity, higher = more binding, comparable within an allelic series) | 10.7 upbm affinity estimate (log intensity, higher = more binding, comparable within an allelic series) | 8.52 upbm affinity estimate (log intensity, higher = more binding, comparable within an allelic series) | 11.7 upbm affinity estimate (log intensity, higher = more binding, comparable within an allelic series) | 11.5 upbm affinity estimate (log intensity, higher = more binding, comparable within an allelic series) | 12.5 upbm affinity estimate (log intensity, higher = more binding, comparable within an allelic series) | 14 upbm affinity estimate (log intensity, higher = more binding, comparable within an allelic series) | 12.3 upbm affinity estimate (log intensity, higher = more binding, comparable within an allelic series) |  |  |  | 
AATTAGCC | 11.5 upbm affinity estimate (log intensity, higher = more binding, comparable within an allelic series) | 12.1 upbm affinity estimate (log intensity, higher = more binding, comparable within an allelic series) | 8.15 upbm affinity estimate (log intensity, higher = more binding, comparable within an allelic series) | 11.7 upbm affinity estimate (log intensity, higher = more binding, comparable within an allelic series) | 10.1 upbm affinity estimate (log intensity, higher = more binding, comparable within an allelic series) | 12.3 upbm affinity estimate (log intensity, higher = more binding, comparable within an allelic series) | 10.5 upbm affinity estimate (log intensity, higher = more binding, comparable within an allelic series) | 9.65 upbm affinity estimate (log intensity, higher = more binding, comparable within an allelic series) | 10.6 upbm affinity estimate (log intensity, higher = more binding, comparable within an allelic series) | 8.23 upbm affinity estimate (log intensity, higher = more binding, comparable within an allelic series) |  |  |  | 13.3 upbm affinity estimate (log intensity, higher = more binding, comparable within an allelic series) | 12.1 upbm affinity estimate (log intensity, higher = more binding, comparable within an allelic series) |  |  |  | 
AATTAGAT | 11.7 upbm affinity estimate (log intensity, higher = more binding, comparable within an allelic series) | 12.2 upbm affinity estimate (log intensity, higher = more binding, comparable within an allelic series) | 8.42 upbm affinity estimate (log intensity, higher = more binding, comparable within an allelic series) | 12 upbm affinity estimate (log intensity, higher = more binding, comparable within an allelic series) | 10.6 upbm affinity estimate (log intensity, higher = more binding, comparable within an allelic series) | 12.4 upbm affinity estimate (log intensity, higher = more binding, comparable within an allelic series) | 10.9 upbm affinity estimate (log intensity, higher = more binding, comparable within an allelic series) | 9.67 upbm affinity estimate (log intensity, higher = more binding, comparable within an allelic series) | 10.9 upbm affinity estimate (log intensity, higher = more binding, comparable within an allelic series) | 8.49 upbm affinity estimate (log intensity, higher = more binding, comparable within an allelic series) |  |  |  |  |  |  |  |  | 
CAATTATA |  |  | 8.6 upbm affinity estimate (log intensity, higher = more binding, comparable within an allelic series) |  |  | 12.5 upbm affinity estimate (log intensity, higher = more binding, comparable within an allelic series) |  | 10.2 upbm affinity estimate (log intensity, higher = more binding, comparable within an allelic series) |  | 8.66 upbm affinity estimate (log intensity, higher = more binding, comparable within an allelic series) |  |  |  | 14 upbm affinity estimate (log intensity, higher = more binding, comparable within an allelic series) |  | 11.4 upbm affinity estimate (log intensity, higher = more binding, comparable within an allelic series) |  |  | 
CCAATTAG | 11.7 upbm affinity estimate (log intensity, higher = more binding, comparable within an allelic series) | 12.2 upbm affinity estimate (log intensity, higher = more binding, comparable within an allelic series) | 8.31 upbm affinity estimate (log intensity, higher = more binding, comparable within an allelic series) | 12.2 upbm affinity estimate (log intensity, higher = more binding, comparable within an allelic series) | 10.4 upbm affinity estimate (log intensity, higher = more binding, comparable within an allelic series) | 12.7 upbm affinity estimate (log intensity, higher = more binding, comparable within an allelic series) | 10.8 upbm affinity estimate (log intensity, higher = more binding, comparable within an allelic series) | 10.4 upbm affinity estimate (log intensity, higher = more binding, comparable within an allelic series) | 10.8 upbm affinity estimate (log intensity, higher = more binding, comparable within an allelic series) | 8.47 upbm affinity estimate (log intensity, higher = more binding, comparable within an allelic series) | 12.3 upbm affinity estimate (log intensity, higher = more binding, comparable within an allelic series) | 11.9 upbm affinity estimate (log intensity, higher = more binding, comparable within an allelic series) | 12.9 upbm affinity estimate (log intensity, higher = more binding, comparable within an allelic series) | 14 upbm affinity estimate (log intensity, higher = more binding, comparable within an allelic series) | 12.6 upbm affinity estimate (log intensity, higher = more binding, comparable within an allelic series) |  | 13.3 upbm affinity estimate (log intensity, higher = more binding, comparable within an allelic series) | 10.8 upbm affinity estimate (log intensity, higher = more binding, comparable within an allelic series) | 12.1 upbm affinity estimate (log intensity, higher = more binding, comparable within an allelic series)
ACAATTAG |  |  |  |  |  |  |  |  |  |  | 11.8 upbm affinity estimate (log intensity, higher = more binding, comparable within an allelic series) | 11.6 upbm affinity estimate (log intensity, higher = more binding, comparable within an allelic series) |  | 13.7 upbm affinity estimate (log intensity, higher = more binding, comparable within an allelic series) |  |  |  |  | 
AACTAATT |  |  | 8.44 upbm affinity estimate (log intensity, higher = more binding, comparable within an allelic series) |  |  | 12.4 upbm affinity estimate (log intensity, higher = more binding, comparable within an allelic series) |  | 9.88 upbm affinity estimate (log intensity, higher = more binding, comparable within an allelic series) |  | 8.58 upbm affinity estimate (log intensity, higher = more binding, comparable within an allelic series) |  |  |  | 13.3 upbm affinity estimate (log intensity, higher = more binding, comparable within an allelic series) |  |  |  |  | 
AATTAGCG | 11.8 upbm affinity estimate (log intensity, higher = more binding, comparable within an allelic series) | 12.4 upbm affinity estimate (log intensity, higher = more binding, comparable within an allelic series) | 8.21 upbm affinity estimate (log intensity, higher = more binding, comparable within an allelic series) | 12.3 upbm affinity estimate (log intensity, higher = more binding, comparable within an allelic series) | 10.4 upbm affinity estimate (log intensity, higher = more binding, comparable within an allelic series) | 12.4 upbm affinity estimate (log intensity, higher = more binding, comparable within an allelic series) | 11 upbm affinity estimate (log intensity, higher = more binding, comparable within an allelic series) | 9.93 upbm affinity estimate (log intensity, higher = more binding, comparable within an allelic series) | 11 upbm affinity estimate (log intensity, higher = more binding, comparable within an allelic series) | 8.38 upbm affinity estimate (log intensity, higher = more binding, comparable within an allelic series) | 11.9 upbm affinity estimate (log intensity, higher = more binding, comparable within an allelic series) | 11.6 upbm affinity estimate (log intensity, higher = more binding, comparable within an allelic series) | 12.6 upbm affinity estimate (log intensity, higher = more binding, comparable within an allelic series) | 13.5 upbm affinity estimate (log intensity, higher = more binding, comparable within an allelic series) | 12.4 upbm affinity estimate (log intensity, higher = more binding, comparable within an allelic series) |  |  |  | 
AATTAAGG |  |  | 8.39 upbm affinity estimate (log intensity, higher = more binding, comparable within an allelic series) |  |  | 12.2 upbm affinity estimate (log intensity, higher = more binding, comparable within an allelic series) |  | 9.9 upbm affinity estimate (log intensity, higher = more binding, comparable within an allelic series) |  | 8.48 upbm affinity estimate (log intensity, higher = more binding, comparable within an allelic series) |  |  |  |  |  |  |  |  | 
